Screens from PubChem.
VACV Venus inh – vaccinia inhibition (Venus reporter) | Vaccinia virus Venus reporter expression, fluorescence | hit rate 0.46% among 330,000 | Potency, µM (series often up to 36.5 µM), without a hit: top-dose activity change, negative = inhibition, usual class: inhibitors; calls by dose curve; tested in A549 cells; further: potency means the concentration at half of the fitted maximal effect; nearly all actives have a fitted effect of over 30% in size
FMDV antiviral – foot and mouth disease virus antiviral activity; Potency, µM (titrated, usually from 57.9 µM), for inactives: at the top dose activity change, negative = inhibition, hits mostly inhibitors; FMDV antiviral cell-based qHTS; hit rate 1.2% among 410,000; AID 1159524; calls by dose curve; tested in HEK293T cells; further: read-out not given here; potency means the concentration at half of the fitted maximal effect; nearly all actives have a fitted effect of over 45% in size
HCV inhibitor – blocks hepatitis C virus. Huh7.5.1 HCVcc-Cre infection, luciferase reporter, 44 h. AID 651820. Potency, µM (doses to about 41.8 µM), inactives show at the highest dose activity change, negative = inhibition, usual class: inhibitors. hit rate 3.4% among 340,000; further: potency means the concentration at half of the fitted maximal effect
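Cells seeded at 1,000/well and cultured 4 h, then compounds added followed by HCVcc-Cre virus (~0.5 moi). After 44 h further culture, luciferase substrate was added, plates held 15 min at room temperature, and luminescence read for 15 sec.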
Vaccinia mCherry – vaccinia inhibition (mCherry reporter) | Vaccinia virus mCherry reporter infection, fluorescence | Potency, µM (doses to about 36.5 µM), inactives show top-dose activity change, negative = inhibition, usual class: inhibitors | hit rate 0.63% among 310,000 | AID 720579; calls by dose curve; tested in A549 cells; further: potency means the concentration at half of the fitted maximal effect; nearly all actives have a fitted effect of over 35% in size
FBPA Giardia inh – Giardia lamblia aldolase inhibition. A8B2U2. purified Giardia FBPA. Potency, µM (top dose mostly 59.6 µM), without a hit: top-dose activity, negative = inhibition, usual class: inhibitors. hit rate 0.71% among 290,000; further: potency means the concentration at half of the fitted maximal effect; nearly all actives have a fitted effect of over 55% in size
Target sequence (A8B2U2 whole entry, looked up): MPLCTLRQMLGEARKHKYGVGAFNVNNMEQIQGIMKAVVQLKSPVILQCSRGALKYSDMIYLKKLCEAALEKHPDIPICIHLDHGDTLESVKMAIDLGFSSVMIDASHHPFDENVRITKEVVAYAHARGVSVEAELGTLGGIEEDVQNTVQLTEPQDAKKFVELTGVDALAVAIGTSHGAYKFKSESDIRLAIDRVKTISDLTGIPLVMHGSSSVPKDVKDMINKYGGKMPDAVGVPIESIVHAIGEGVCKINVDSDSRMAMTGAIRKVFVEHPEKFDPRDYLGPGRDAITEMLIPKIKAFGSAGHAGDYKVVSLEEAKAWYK
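Giardia FBPA (40 nM reagent) was preincubated 10 min at RT with compound (up to 57.5 uM final), then substrate plus GAPDH/TPI/NAD/arsenate coupling system with diaphorase/resazurin was added; resorufin fluorescence (525/598 nm) was read after 20 min.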
HCMV antiviral – human cytomegalovirus inhibition | HFF cells, HCMV-luciferase reporter, 72 h; stronger effect = lower value | activity change, negative = inhibition, % at 57.5 µM | hit rate 4.5% among 410,000 | AID 1259415; in the data active means activity change below about -60%; inconclusive means no clear call, values can overlap the other calls; inactive means above about -39%
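Two-dose cell screen: HFF monolayers treated with compounds and infected with luciferase-expressing HCMV at 1 PFU/cell, 72 h at 37C, then lysed for luciferase measurement.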
The depositor's hits bear a star; [ ] = dose if it differs, or a comment. Sampled rows, rich in hits. Any-hit rate of the full collection: about 7.5%. Unless noted, the call rests on the fitted dose curve; in most records, active means well fitted curve in the direction sought with a large enough effect; inconclusive means small, poorly fitted or top-dose-only effect, or another doubt; inactive means no such curve, though single readings can be large; an effect the other way counts as inactive or inconclusive. On the % scale 0 is the no-effect control and ±100 the full control effect.

For O=C(NCCc1csc(-c2ccc(F)cc2)n1)c1ccco1 the results were VACV Venus inh 6.6%, FMDV antiviral -29.5%, Vaccinia mCherry -6.4% and HCMV antiviral -9.5.
For Cc1ccc(C)c(-n2sc3ccc(F)cc3c2=O)c1 the results were VACV Venus inh inconclusive, FMDV antiviral inconclusive, HCV inhibitor inconclusive, Vaccinia mCherry inconclusive and HCMV antiviral -86.8*.
Screening O=C(c1ccc2c(c1)OCO2)N1CCN(CCN2C(=O)c3cccc4cccc(c34)C2=O)CC1 returned VACV Venus inh -8.7%, FMDV antiviral -5.3%, HCV inhibitor 5.8%, Vaccinia mCherry -14.7% and HCMV antiviral -39.6.
COc1cc2c(NCCCCCCO[N+](=O)[O-])ncnc2c(OC)c1OC was read as HCMV antiviral -25.0.
Screening Cc1ccc2nc(SCCC#N)nc(C)c2c1 returned VACV Venus inh -4.5%, FMDV antiviral -0.5%, HCV inhibitor 10µM*, Vaccinia mCherry -24.1%, FBPA Giardia inh 3.2% and HCMV antiviral -35.8.
`O=C(COc1ccc(Cl)cc1)Nc1nc(-c2ccc(S(=O)(=O)N3CCOCC3)cc2)cs1` gave FMDV antiviral inconclusive, HCV inhibitor 11.2µM*, FBPA Giardia inh -5.3% and HCMV antiviral -10.2.
Cc1sc2nc(CSc3ccccc3)nc(N3CCC(C(N)=O)CC3)c2c1C was read as FMDV antiviral -15.8%, HCV inhibitor inconclusive, FBPA Giardia inh -8.4% and HCMV antiviral 0.9.
For Cc1ccc(-c2n[nH]c(=O)c3ccccc23)cc1S(=O)(=O)NCC1CCCO1 (centres undefined) the results were VACV Venus inh -10.6%, FMDV antiviral 23.5%, HCV inhibitor -17.4%, Vaccinia mCherry -2.6% and HCMV antiviral -4.7.
For CC(=NNc1ccc2ccccc2n1)c1ccccc1O the results were VACV Venus inh -20.4%, FMDV antiviral inconclusive, HCV inhibitor inconclusive, Vaccinia mCherry -14.3% and HCMV antiviral -60.8*.
For CC(=O)Nc1cccc(-c2csc(C(C)(O)c3cccc(F)c3)n2)c1 (centres undefined) the results were VACV Venus inh -27.7%, FMDV antiviral inconclusive, Vaccinia mCherry inconclusive and HCMV antiviral 0.3.
For O=C(CN1C(=O)C2(SCC(=O)N2c2cccc(F)c2)c2ccccc21)NCCc1ccccc1 (centres undefined) the results were VACV Venus inh -9.1%, FMDV antiviral 1.4%, Vaccinia mCherry -7.9% and HCMV antiviral -107.1*.
`CN1CC2([N+](=O)[O-])CC=C(OCCO)C([N+](=O)[O-])(C1)C2` (centres undefined) gave VACV Venus inh -19.9%, FMDV antiviral -19.7%, HCV inhibitor 19.2%, Vaccinia mCherry -21.9%, FBPA Giardia inh 3.3% and HCMV antiviral -13.8.
Screening CCOC(=O)c1cccc(Nc2c3c(nc4ccccc24)CCC3)c1 returned VACV Venus inh -17.6%, FMDV antiviral inconclusive, Vaccinia mCherry -5.2% and HCMV antiviral -27.1.
Screening Cc1c(NC(=O)CSc2nc(-c3ccco3)cc(C(F)(F)F)n2)c(=O)n(-c2ccccc2)n1C returned VACV Venus inh -1.5%, FMDV antiviral -23.5%, HCV inhibitor -11.5%, Vaccinia mCherry -4.9%, FBPA Giardia inh 2.5% and HCMV antiviral -0.1.
`Cc1onc(-c2ccccc2)c1C(=O)OCC(=O)Nc1ccc(OC(F)(F)F)cc1` gave FMDV antiviral inconclusive, HCV inhibitor 11.2µM* and HCMV antiviral -24.5.
Screening N#Cc1cccc(NCC(=O)Nc2cccc(S(=O)(=O)N3CCCCC3)c2)c1 returned FMDV antiviral 12.3%, HCV inhibitor inconclusive and HCMV antiviral -11.1.
`COC(=O)C1=C(C)NC(=O)/C1=C\c1cc(C)n(-c2c(C)cccc2C)c1C` gave VACV Venus inh -5.3%, HCV inhibitor inconclusive, Vaccinia mCherry -6.0%, FBPA Giardia inh inconclusive and HCMV antiviral -61.5*.
`Cc1nnc(N2CCN(c3ccccc3F)CC2)c2c1nnn2Cc1ccccc1Cl` gave VACV Venus inh -26.3%, FMDV antiviral inconclusive, Vaccinia mCherry -15.9% and HCMV antiviral -4.0.
`Cc1ccc(CSc2ccc3nnc(-c4cccnc4)n3n2)cc1` gave VACV Venus inh -14.4%, FMDV antiviral inconclusive, HCV inhibitor 9.0%, Vaccinia mCherry -12.3%, FBPA Giardia inh 5.9% and HCMV antiviral 122.9.
For O=C(NN=Cc1cccc([N+](=O)[O-])c1)c1cccc2ccccc12 the results were VACV Venus inh -17.4%, FMDV antiviral -18.9%, HCV inhibitor 0.0%, Vaccinia mCherry -5.7% and HCMV antiviral -8.6.
Screening O=CNn1cnc2c(oc3nc(-c4ccccc4)cc(-c4ccco4)c32)c1=O returned VACV Venus inh -2.3%, FMDV antiviral -8.3%, HCV inhibitor -23.7%, Vaccinia mCherry 2.2%, FBPA Giardia inh inconclusive and HCMV antiviral -29.4.
`Cn1c(=O)oc2cc(S(=O)(=O)NCCN3CCc4ccccc4C3)ccc21` gave FMDV antiviral 5.62µM*, HCV inhibitor 4.1%, FBPA Giardia inh -19.9% and HCMV antiviral 0.4.
`C/C(Cn1nnc([N+](=O)[O-])n1)=N\NC(=O)c1ccc(C)cc1` gave VACV Venus inh inconclusive, FMDV antiviral -28.2%, HCV inhibitor inconclusive, Vaccinia mCherry inconclusive, FBPA Giardia inh inconclusive and HCMV antiviral 46.8.
For O=C(CSc1ccc2c(c1)OCCO2)Nc1ccc(Br)cn1 the results were VACV Venus inh inconclusive, FMDV antiviral -21.5%, HCV inhibitor inconclusive, Vaccinia mCherry inconclusive and HCMV antiviral 31.3.
CCCOc1ccc(C(=O)c2ccccc2C(=O)OC2CCOC2=O)cc1OCCC (centres undefined) was read as VACV Venus inh inconclusive, FMDV antiviral 12.7%, HCV inhibitor inconclusive, Vaccinia mCherry inconclusive and HCMV antiviral 26.5.
`COc1ccccc1C(CNC(=O)CNC(=O)c1ccccc1Cl)N1CCCC1` (centres undefined) gave FMDV antiviral -10.7%, HCV inhibitor -10.1% and HCMV antiviral -100.6*.
Screening Nc1ncnc2c1nc(SCCO)n2Cc1ccccc1 returned VACV Venus inh -5.7%, FMDV antiviral -24.7%, HCV inhibitor 10.4%, Vaccinia mCherry -8.8%, FBPA Giardia inh 0.6% and HCMV antiviral -74.0*.
